# A selection: hits, their analogues and other compounds. The true share with any hit is near 6.3%.
# MPTP block = blocks calcium-induced mitochondrial swelling; isolated mouse mitochondria, Ca2+ swelling absorbance, 30 min; inhibition, % at 10 µM; hit rate 1.4% among 360,000;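 active = inhibition of 50% or more, scaled per plate between neutral and stimulator controls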;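 note: 0% = DMSO wells given calcium and 100% = 1 mM EGTA wells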
# Mdm2 MdmX PPI = human Mdm2/MdmX binding inhibition; inhibition, % at 8 µM; SaOS-2 split-luciferase Mdm2/MdmX complementation, luminescence; O15151+Q00987; hit rate 3% among 330,000;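 active = inhibition of at least 50% at 8 µM in the primary screen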
# tim10-1 inh = inhibits growth of tim10-1 mutant yeast. S. cerevisiae tim10-1 ts strain growth, BacTiter-Glo, 24 h. inhibition, % at 20 µM. hit rate 2.2% among 330,000. AID 463190;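 active = inhibition of at least 40%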;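 note: mutant grown at 25 °C; 0% = DMSO wells with yeast and 100% = wells holding no yeast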
# tim23-1 inh = inhibits growth of tim23-1 mutant yeast. AID 463212. hit rate 1.3% among 330,000. inhibition, % at 20 µM. S. cerevisiae tim23-1 growth, BacTiter-Glo luminescence, 24 h;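 active = growth inhibition of the mutant yeast at or above 50%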;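 note: temperature-sensitive mutant grown at 25 °C; plate controls were DMSO-treated mutant yeast for no effect and medium wells lacking yeast for full effect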
# TIM10 inh = TIM10 yeast growth inhibition; inhibition, % at 10 µM; hit rate 1.4% among 330,000; AID 463195; S. cerevisiae TIM10 strain growth, BacTiter-Glo luminescence, 24 h;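 active = inhibition of 40% or more at the single tested concentration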;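 note: wild-type TIM10 isogenic control strain grown at permissive 25 °C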
# Mdm2-MdmX conf = confirmation of human Mdm2/MdmX interaction inhibitors; AID 489028; shares compounds with Mdm2 MdmX PPI; hit rate 55% among 10,000; Mdm2-MdmX binding, luminescent assay; inhibition, % at 8 µM; in the data active = inhibition above about 40%
# FLuc counter = inhibits full-length luciferase, flagging false Mdm2/MdmX hits | shares compounds with Mdm2 MdmX PPI | SaOS-2 full-length luciferase counterscreen, luminescence | inhibition, % at 8 µM | hit rate 77% among 6,200 | AID 504607;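 active = mean inhibition at 8 µM reaching about 37%, which flags the compound as non-specific, limit read from the data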;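 note: p53-null SaOS-2 cells with luciferase driven by a doxycycline-inducible promoter; compound on cells about two nights before reading with doxycycline added after day one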
# * marks the source's active call; other numbers are inactive results; nt = not tested or not shown.
SMILES,MPTP block,Mdm2 MdmX PPI,tim10-1 inh,tim23-1 inh,TIM10 inh,Mdm2-MdmX conf,FLuc counter
CC(C)N(C(=O)[C@H]1C[C@H](CC(=O)NCc2cccc(C(F)(F)F)c2)C(=O)N2CCc3c([nH]c4cc(-c5ccco5)ccc34)[C@]12C)C(C)C,-2.1,76.5*,20.8,35.6,-1.4,2.7,nt
O=c1cc(-c2ccccc2Cl)oc2ccc([N+](=O)[O-])c(O)c12,5.5,14.8,10.2,11.9,11.0,nt,nt
COc1ccc(-c2c([C@H]3[C@H]4C=CC[C@@H](C)[C@@H]4C(=O)N3Cc3ccccc3)ccc3ccccc23)cc1,-0.7,69.4*,14.1,31.4,10.5,15.7,nt
Cc1ccc(C(=O)Nc2cnc3ccccc3c2)cc1,-2.4,81.7*,9.8,-3.5,23.7,-1.6,nt
CN(C)CCCNc1nc2cc(-c3ccc(F)cc3)sc2c(=O)n1C,-3.0,nt,nt,nt,nt,nt,nt
NC(=S)NN=C1c2cc(OCCN3CCOCC3)ccc2-c2ccc(OCCN3CCOCC3)cc21,0.0,60.1*,-40.0,-124.9,-16.2,25.1,nt
CCOC(=O)C1=C(COC(=O)CNS(=O)(=O)c2c(F)cc(F)cc2Br)NC(=O)NC1C (centres undefined),-1.2,nt,nt,nt,nt,nt,nt
C[C@H](CO)N1C[C@H](C)[C@@H](CN(C)C(=O)Nc2ccc(C(F)(F)F)cc2)Oc2c(NC(=O)Nc3ccc(C(F)(F)F)cc3)cccc2C1=O,0.0,83.8*,18.4,29.5,0.4,-5.6,nt
Nc1c(N(CCC2=CCCCC2)C(=O)CCCOc2ccccc2)c(=O)[nH]c(=O)n1Cc1ccccc1,-1.9,37.5,3.3,8.8,-0.7,nt,nt
CCc1ccc(S(=O)(=O)Nc2cccc(-c3ccc4nnc(C)n4n3)c2)s1,-0.7,55.3*,4.2,-19.4,-10.0,52.9*,85.0*
COc1ccc(C(=O)Nc2cccc3c2CCCC3)cc1,-2.5,51.1*,6.2,-1.8,-13.2,34.6,73.8*
CCCc1[nH][nH]c(=O)c1C(c1ccccc1)C(C#N)C#N (centres undefined),1.6,8.5,20.3,37.9,26.9,nt,nt
COc1cc2[nH]c3c(N4CCN(c5ccccn5)CC4)ncnc3c2cc1OC,1.4,68.8*,18.3,21.4,16.3,40.6*,52.9*
CCOC(=O)c1cc(-c2cc(OC)c(OC)c(OC)c2)nc2c1c(=O)[nH]c(=O)n2Cc1ccccc1,-0.9,57.3*,9.0,9.1,13.3,56.1*,86.3*
COc1ccc(CNC(=O)C/C(C)=N/NC(=O)COc2ccc(C)cc2Br)cc1,0.8,56.8*,-2.4,9.2,14.4,8.8,nt
Oc1c(Br)cc(Br)cc1CNc1nccs1,1.1,-2.4,-3.5,30.8,10.8,nt,nt
CCNC(=O)C1CCCN(C(=O)c2cc(OC)c(OC)c(OC)c2)CC1 (centres undefined),0.3,nt,nt,nt,nt,nt,nt
CCCCCCOC(=O)c1ccc(N)cc1,0.1,-29.7,12.9,38.1,11.5,nt,nt
COc1cc(OC)cc(C(=O)Nc2ccccc2-c2nnn(CC(=O)Nc3cc(C)on3)n2)c1,0.6,71.5*,9.7,-3.3,-3.1,24.4,nt
C=C(C)Cc1c(C)c(C#N)c2nc3ccccc3n2c1NCCCN(C)C,0.2,-9.1,9.9,8.0,-4.3,nt,nt
N#Cc1ccc(C#Cc2ccc3oc4ccccc4c(=O)c3c2)cc1,-0.1,67.4*,-3.3,-4.0,-0.9,8.8,nt
Cc1cc(N/N=C/c2cccc(Cl)c2)nc(-n2nc(C)cc2C)n1,3.1,64.0*,20.8,34.5,25.7,30.7,nt
COc1ccccc1-c1c(C#N)c(N)nc2c1CCc1ccccc1-2,-2.2,69.8*,23.6,21.2,8.0,70.5*,52.9*
O=C(CNc1ccccc1)N/N=C/c1ccc([N+](=O)[O-])o1,1.6,3.5,36.5,30.7,21.7,nt,nt
C[C@@H]1CN([C@H](C)CO)C(=O)c2cc(NC(=O)Nc3ccc(C(F)(F)F)cc3)ccc2O[C@H]1CN(C)C(=O)Nc1ccc(F)cc1,-1.3,nt,nt,nt,nt,nt,nt
C=CCN=C1CC(C)(C)CC(=O)/C1=C(\O)c1ccccc1,-0.7,2.3,11.6,12.6,20.9,nt,nt
Cc1cc(C)c(S(=O)(=O)N(CC(=O)N2CCOCC2)C2CCCCC2)c(C)c1,0.8,18.6,29.0,34.9,34.8,nt,nt
CCn1cc([N+](=O)[O-])c(C(=O)N2N=C(c3cccc4ccccc34)CC2c2ccccc2O)n1 (centres undefined),-12.9,51.9*,15.9,1.5,16.8,41.2*,74.9*
